# In the supplement of paper PMC10105736:
# Unmarked numbers belong to inactive results.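 How the source made its calls: active = MAPPIT score above the 99th percentile of random reference set scores in the same batch; inactive = at or below it.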
# B1: MED6 (protein)
# chain: MASRQMTNDHLRLSWHDTQMMATLSPQTVMDYFCRKSNPFYDHMCNNETVRMQRLGPEHLHNMIGLEYILLHVAEPILYVIRKQHRHNPSEATPIADYYIIGGTVYKAPDLANVINSRILNTVVNLQSAFEEASSYARYHPNKGYTWDFSSNKVFSDRSKSDKKDANSAKDENSGTLFQKQRVDMLLAELLRKFPPPIPPMLQNLQQPPPAGDDLNTARNASEMNNATGPLDIKTEGVDMKPPPEKKSK
# B2: eIF2gamma (protein)
# chain: MATAEAQIGVNRNLQKQDLSNLDVSKLTPLSPEVISRQATINIGTIGHVAHGKSTVVKAISGVQTVRFKNELERNITIKLGYANAKIYKCDNPKCPRPASFVSDASSKDDSLPCTRLNCSGNFRLVRHVSFVDCPGHDILMATMLNGAAVMDAALLLIAGNESCPQPQTSEHLAAIEIMKLKQILILQNKIDLIKESQAKEQYEEITKFVQGTVAEGAPIIPISAQLKYNIDVLCEYIVNKIPVPPRDFNAPPRLIVIRSFDVNKPGCEVADLKGGVAGGSILSGVLKVGQEIEVRPGVVTKDSDGNITCRPIFSRIVSLFAEQNELQYAVPGGLIGVGTKIDPTLCRADRLVGQVLGAVGQLPDIYQELEISYYLLRRLLGVRTDGDKKGARVEKLQKNEILLVNIGSLSTGGRISATKGDLAKIVLTTPVCTEKGEKIALSRRVENHWRLIGWGQIFGGKTITPVLDSQVAKK
# B3: CG6724 (protein)
# chain: MDVDNGEGQVQVHLKTKQEHYAVPDVPYAIDGTVTTVELNTFVNALLRQKDGSSDTDFDFLVFDEYLRGRLCDHLREKAISFEDAIEIEYVERFPAPEPQDCLLHDDWVSAVKARGKWILSGCYDNTLNLWTNKGKHILTISGHTAPIKAVDWISLDEETGRFVSTSQDQTAMLWQWNVGSNSVECVSVCKGHERGVDSVSVSPDGLRFATGSWDTMLKVWSAELDDAVEGSSKRMKESGVRTPKITLQGHRESVSAVQWMDATTLLTGSWDHTLKVWDLSLEGIKTEISTNKSIFDASYSKLNRLILTASADKNLRLYDPRTNQGSVVRNTYLGHNAWVQTVMWSTTEEFLFVSGAYDNQNKLWDCRSPKAPLYDLLGHGEKVLDIDWSNPKYIVSGGVDNTVRVFKSRKALAEEAETK
# B4: slp2 (protein)
# chain: MVKIEEGLPSSEISAHSLHFQHHHHPLPPTTHHSALQSPHPVGLNLTNLMKMARTPHLKSSFSINSILPETVEHHDEDEEEDVEKKSPAKFPPNHNNNNLNTTNWGSPEDHEAESDPESDLDVTSMSPAPVANPNESDPDEVDEEFVEEDIECDGETTDGDAENKSNDGKPVKDKKGNEKPPYSYNALIMMAIRQSSEKRLTLNGIYEYIMTNHPYYRDNKQGWQNSIRHNLSLNKCFVKVPRHYDDPGKGNYWMLDPSAEDVFIGGSTGKLRRRTTAASRSRLAAFKRSLIGPMFPGLAAYPQFGQFLTYPPTAPSLLASMYQRYNPFAPKGGPGHPGLPPGLPGLPGPPGPQGPPGPPPPPFVAPPTSSELYQRLQYQQLLHQHAAAAALAAHQRQLSVAAASAASQPPPTHHHPHLAVGQAPLSPGGDSPGPSPQPLHKPVTVVSRNS
# B5: dlg1 (protein)
# chain: MPVKKQEAHRALELLEDYHARLSEPQDRALRIAIERVIRIFKSRLFQALLDIQEFYELTLLDDSKSIQQKTAETLQIATKWEKDGQAVKIADFIKSSNLNRNCAYEFNNDASSNQTNQSALNQNPIANNVSAQAQAEALSRTFKSELEEILNQRMRIESDTENAKEPTVEQQQKQQQAQQRSSRSPQQQNPQQQQGSKSRSGSQTVNGDDSWLYEDIQLERGNSGLGFSIAGGTDNPHIGTDTSIYITKLISGGAAAADGRLSINDIIVSVNDVSVVDVPHASAVDALKKAGNVVKLHVKRKRGTATTPAAGSAAGDARDSAASGPKVIEIDLVKGGKGLGFSIAGGIGNQHIPGDNGIYVTKLMDGGAAQVDGRLSIGDKLIAVRTNGSEKNLENVTHELAVATLKSITDKVTLIIGKTQHLTTSASGGGGGGLSSGQQLSQSQSQLATSQSQSQVHQQQHATPMVNSQSTEPGSRYASTNVLAAVPPGTPRAVSTEDITREPRTITIQKGPQGLGFNIVGGEDGQGIYVSFILAGGPADLGSELKRGDQLLSVNNVNLTHATHEEAAQALKTSGGVVTLLAQYRPEEYNRFEARIQELKQQAALGAGGSGTLLRTTQKRSLYVRALFDYDPNRDDGLPSRGLPFKHGDILHVTNASDDEWWQARRVLGDNEDEQIGIVPSKRRWERKMRARDRSVKFQGHAAANNNLDKQSTLDRKKKNFTFSRKFPFMKSRDEKNEDGSDQEPFMLCYTQDDANAEGASEENVLSYEAVQRLSINYTRPVIILGPLKDRINDDLISEYPDKFGSCVPHTTRPKREYEVDGRDYHFVSSREQMERDIQNHLFIEAGQYNDNLYGTSVASVREVAEKGKHCILDVSGNAIKRLQVAQLYPVAVFIKPKSVDSVMEMNRRMTEEQAKKTYERAIKMEQEFGEYFTGVVQGDTIEEIYSKVKSMIWSQSGPTIWVPSKESL
# B6: Sirt2 (protein)
# chain: MDKVRRFFANTLHLGGSSDAKEEVKVEKVIPDLSFDGFAEHWRVHGFRKIVTMVGAGISTSAGIPDFRSPGSGLYSNLKKYELPHPTAIFDLDYFEKNPAPFFALAKELYPGSFIPTPAHYFIRLLNDKGLLQRHYTQNIDTLDRLTGLPEDKIIEAHGSFHTNHCIKCRKEYDMDWMKAEIFADRLPKCQKCQGVVKPDIVFFGENLPKRFYSSPEEDFQDCDLLIIMGTSLEVQPFASLVWRPGPRCIRLLINRDAVGQASCVLFMDPNTRSLLFDKPNNTRDVAFLGDCDAGVMALAKALGWDQELQQLITSERKKLSGSQNSEELQQGKEKPQSDPDKMTSGDRDKKDASL
# B7: sesB (protein)
# chain: MGNISASITSQSKMGKDFDAVGFVKDFAAGGISAAVSKTAVAPIERVKLLLQVQHISKQISPDKQYKGMVDCFIRIPKEQGFSSFWRGNLANVIRYFPTQALNFAFKDKYKQVFLGGVDKNTQFWRYFAGNLASGGAAGATSLCFVYPLDFARTRLAADTGKGGQREFTGLGNCLTKIFKSDGIVGLYRGFGVSVQGIIIYRAAYFGFYDTARGMLPDPKNTPIYISWAIAQVVTTVAGIVSYPFDTVRRRMMMQSGRKATEVIYKNTLHCWATIAKQEGTGAFFKGAFSNILRGTGGAFVLVLYDEIKKVL
# B8: Uba5 (protein)
# chain: MSHAIDELQAIIADLKTELETEPKSSGGVASNSRLARDRIDRMSAEVVDSNPYSRLMALQRMNIVKDYERIRYKAVAIVGVGGVGSVTADMLTRCGIGKLILFDYDKVELANMNRLFFTPDQAGLSKVAAAAATLSFINPDVEIETHNYNITTVENFDRFLDTISQGGRIAGQPVDLVLSCVDNFEARMAINAACNERNLNWFESGVSENAVSGHIQFIRPGDTACFACAPPLVVAENIDEKTLKREGVCAASLPTTMGITAGFLVQNALKYLLNFGEVSDYLGYNALSDFFPKMTLKPNPQCDDRNCLVRQKEFQARPKPVLIEEKAVSEEPLHATNEWGIELVAEDAPESNTTPAETPVMGEGLRLAYEAPEKSSETSEETVSAATADETSLEDLMAQMKSM
# B9: ihog (protein)
# chain: MTLLTSSLLLFSLLTSRLEAIPVLEKSPAHPAHSAHPAHPAHPAHPAHPSPGVRILRAPESLVAPLGDEVVLECETSLQPERFEWSHRSSRSPGAGFKYLKTGTAKANVSQEAAISRLRVLVRPDTLGEYRCVGWFGPLVVTSTIARLELASTSLVDAQESESPLQWRVSAGNSVLWSCGQQVQSNPSASWSYYRNGVEIKPEFIGTNGNLFLSNVSSESSGSYSCQATNPASGERIQLPGSLQLQVTPEQRSESKSPHLLRGQPSSQEITIREGSSLLLLCPGVGSPPPTVVWSSPDVVGAVKNKRSKVFGHALEISNTRVNDAGTYICFQDNGVRPALEHYIKVHVEQPPQIVRPPWADLTNEGDRLKLECKATGVPTPEIYWLLNGHSSIDDSEAELSNNFLILHSVLKRHAGYVQCFARNRLGEHSAGTLLQVNPKQIQEPRESGGTHRPKPNQGSRQKQMYPPTPPNVTRLSDESVMLRWMVPRNDGLPIVIFKVQYRMVGKRKNWQTTNDNIPYGKPKWNSELGKSFTASVTDLKPQHTYRFRILAVYSNNDNKESNTSAKFYLQPGAALDPMPVPELLEIEEYSETAVVLHWSLASDADEHLITGYYAYYRPSSSAGEYFKATIEGAHARSFKIAPLETATMYEFKLQSFSAASASEFSALKQGRTQRPKTSTTEEPTLQMGDRDTTTPSHNETFNMSPMLTGTIGGGAVLILLLISTCFCVCRRRNSRSRGNNPNKPRMAELRDDFVPLGNCSPTKQRQRTRHIHITLNPLAQQQQQALEEKNDTDQDAPYYQRPSSYDYDPTLRRMSSSSLRRSQRTLERAGGSNGSNNGNNNNLNQSAEAGSIENPGKPGRVLMKRPRLSSRSENLSSGSLNSVGV
# B10: fd59A (protein)
# chain: MHTSTDPMHTLHDSVSLSPPLIKSSRGGSSIGNGIGCSASSRTAAADAMSMGCDDSDIEPSSMGGSGAAGGNGDGSGSSGGPLVKPPYSYIALITMAILQSPHKKLTLSGICDFIMSRFPYYKDKFPAWQNSIRHNLSLNDCFIKVPREPGNPGKGNFWTLDPLAEDMFDNGSFLRRRKRYKRAPTMQRFSFPAVFGTLSPFWIRKPVPLVPVHFNVPNFNGSREFDVVHNPADVFDSALRADKKFNFFANAEASFYQGSQSGDKFDRLPFMNRGRGADVLDALPHSSGSGGGVGGGSESSRGSKYKSPYAFDVATVASAAGIPGHRDYAERLSAGGGYMDLNVYNDDADTEADAEAEGDDDSCEDKIDVESGNEQEDSHISDSVDSACTNRLDAPPEALIFEASAEASDSSPRRRFDSEPLVLRTSKQSSAKDFRIETLIGHHLHRGGSQEETSD
# B11: MED8 (protein)
# chain: MQRDEKLFELTLDTVLQRLNDLKLAVLSMIQKLELEYETINWPTFLDNFAIISSHLTGLTKILAKEQCPPLRNRTVLPLLVSMDRDDTLINITEGRVPVFSHDIVPDYLRTRPDPITEQKMLQNEQKAANLTNDAAMKQVTQYNKVVSHVLDMVSKAREEWEIESSSRTGIQQTSSMADTQLLVAAVGMGKGLKLTNYGPGPGMMVPPSIRAPSPMGGPAMSPGNVQQQLGKAPSAVKTNIKSANQVHPFSR
# Key:
# Assay in all cases: MAPPIT interaction score (arbitrary units); higher = stronger binary interaction signal, active = hit call of the paper
# glob1 = details: MAPPIT configuration: N-N
# grp = details: MAPPIT configuration: N-N; pair source set: DPIM
# gsb-n = details: MAPPIT configuration: N-N; pair source set: Finley_Y2H
# gukh = details: MAPPIT configuration: N-C; pair source set: Lit-BM-16
# mRpL39 = details: MAPPIT configuration: N-N; pair source set: DPIM
# gus = details: MAPPIT configuration: N-N; pair source set: Finley_Y2H
# hid = details: pair source set: RRS
# htl = details: MAPPIT configuration: N-N; pair source set: RRS
# ihog = details: pair source set: Lit-BM-16
# isoQC = details: MAPPIT configuration: N-N; pair source set: DPIM
# ix = details: pair source set: Lit-BM-16
# 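Further: HEK293T cells with Epo stimulation, STAT-responsive firefly luciferase reporter, fold induction versus unstimulated cells divided by the larger fold induction of two negative controls lacking either bait or prey.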
binder,measurement,setting,value
B1,MAPPIT interaction score,glob1; pair source set: Lit-BS-16,-0.386
B2,MAPPIT interaction score,glob1; pair source set: RRS,0.425
B3,MAPPIT interaction score,grp,0.11
B4,MAPPIT interaction score,gsb-n,-0.371
B5,MAPPIT interaction score,gukh,1.68
same,MAPPIT interaction score,mRpL39,0.743
B6,MAPPIT interaction score,gus,-0.0617
B7,MAPPIT interaction score,hid; MAPPIT configuration: N-C,0.0222
same,MAPPIT interaction score,hid; MAPPIT configuration: N-N,-0.106
B8,MAPPIT interaction score,htl,0.0658
B9,MAPPIT interaction score,ihog; MAPPIT configuration: N-C,-0.576
same,MAPPIT interaction score,ihog; MAPPIT configuration: N-N,-0.268
B10,MAPPIT interaction score,isoQC,0.602
B11,MAPPIT interaction score,ix; MAPPIT configuration: N-C,3.01
same,MAPPIT interaction score,ix; MAPPIT configuration: N-N,2.19
